Measured values from PubChem BioAssay AID1159580 (chemical genetic matrix, 2015).
“And” between values parts separate entries of the source, which are not always exact repeats. Identical values can stand only once. Among all 5,500 compounds or so, about 2,000 (36%) were called active. Not shown: some 18% with an inconclusive outcome. Rule as the data show it: active = normalized growth mostly below about 0.91 (no sharp cut-off); inconclusive = no clear call, values can overlap the other calls; inactive = mostly above about 0.92. Some of the results follow.

Assay: chemical genetic growth profiling, strain panel (AID 1159580);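 also: tested at 20 µM; growth read once vehicle control cultures reached saturation at 30 °C; 1 = growth at the plate median or of vehicle wells; lower values mean less growth of the strain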
Settings: S. cerevisiae deletion strains, growth OD

Measured: normalized growth

CC(=O)Oc1ccc(/C=C/c2cc(OC(C)=O)cc(OC(C)=O)c2)cc1
active: locus YDR392W, strain spt3, active compounds read low 0.668
inactive: locus YAL021C, strain ccr4, active compounds read low 0.979 | locus YAL026C, strain drs2, active compounds read low 0.984 | locus YAL030W, strain snc1, active compounds read low 0.97 | locus YBL061C, strain skt5, active compounds read low 0.976 | locus YBR009C, strain hhf1, active compounds read low 0.962 | locus YBR021W, strain FUR4, active compounds read low 0.96 | locus YBR023C, strain chs3, active compounds read low 0.975 | locus YBR171W, strain sec66, active compounds read low 0.978 | locus YBR229C, strain ROT2, active compounds read low 0.997 | locus YBR231C, strain swc5, active compounds read low 0.986 | locus YBR279W, strain paf1, active compounds read low 0.978 | locus YCL011C, strain gbp2, active compounds read low 0.972 | locus YCL016C, strain dcc1, active compounds read low 0.98 | locus YCL029C, strain bik1, active compounds read low 1.01 | locus YCL061C, strain MRC1, active compounds read low 0.953 | locus YCL069W, strain vba3, active compounds read low 0.984 | locus YCR088W, strain abp1, active compounds read low 0.979 | locus YDL005C, strain med2, active compounds read low 0.963 | locus YDL035C, strain GPR1, active compounds read low 0.984 | locus YDL040C, strain nat1, active compounds read low 0.963 | locus YDL074C, strain BRE1, active compounds read low 0.982 | locus YDL101C, strain DUN1, active compounds read low 0.993 | locus YDL134C, strain PPH21, active compounds read low 0.97 | locus YDL185W, strain tfp1, active compounds read low 1.02 | locus YDL192W, strain arf1, active compounds read low 0.997 | locus YDR001C, strain nth1, active compounds read low 0.987 | locus YDR069C, strain doa4, active compounds read low 0.966 | locus YDR101C, strain arx1, active compounds read low 0.987 | locus YDR137W, strain rgp1, active compounds read low 0.925 | locus YDR159W, strain sac3, active compounds read low 0.951 | locus YDR162C, strain NBP2, active compounds read low 0.977 | locus YDR195W, strain ref2 0.985 | locus YDR297W, strain sur2, active compounds read low 0.979 | locus YDR318W, strain mcm21, active compounds read low 0.986 | locus YDR334W, strain swr1, active compounds read low 0.981 | locus YDR335W, strain msn5, active compounds read low 0.987 | locus YDR388W, active compounds read low 1 | locus YDR502C, strain sam2, active compounds read low 0.999 | locus YEL003W, strain gim4, active compounds read low 0.969 | locus YEL037C, strain rad23, active compounds read low 0.983 | locus YEL061C, strain CIN8 (second series), active compounds read low 0.99 | locus YEL061C, strain CIN8, active compounds read low 0.999 | locus YER015W, strain faa2, active compounds read low 0.974 | locus YER016W, strain bim1, active compounds read low 0.976 | locus YER110C, active compounds read low 1.01 | locus YER111C, strain swi4, active compounds read low 0.976 | locus YER155C, strain BEM2 (second series), active compounds read low 0.924 | locus YER155C, strain BEM2, active compounds read low 1.01 | locus YER167W, strain BCK2, active compounds read low 0.991 | locus YFR010W, strain ubp6, active compounds read low 0.985 | locus YGL078C, strain dbp3, active compounds read low 0.996 | locus YGL086W, strain mad1, active compounds read low 0.994 | locus YGL167C, strain pmr1, active compounds read low 0.978 | locus YGL173C, strain kem1, active compounds read low 0.961 | locus YGL227W, strain vid30, active compounds read low 0.982 | locus YGL240W, strain doc1, active compounds read low 0.942 | locus YGL248W, strain PDE1, active compounds read low 0.974 | locus YGL253W, strain hxk2, active compounds read low 0.973 | locus YGR135W, strain pre9, active compounds read low 0.977 | locus YGR229C, strain SMI1, active compounds read low 1.01 | locus YGR252W, strain gcn5, active compounds read low 0.951 | locus YHR013C, strain ard1, active compounds read low 0.978 | locus YHR027C, strain rpn1, active compounds read low 0.975 | locus YHR030C, strain SLT2, active compounds read low 1.01 and 1.03 | locus YHR079C, strain IRE1 (second series), active compounds read low 1 | locus YHR079C, strain IRE1, active compounds read low 1.03 | locus YHR094C, strain hxt1, active compounds read low 1 | locus YHR129C, strain ARP1, active compounds read low 0.985 | locus YHR142W, strain chs7, active compounds read low 0.968 | locus YHR200W, strain rpn10, active compounds read low 1.01 | locus YIL066C, strain RNR3, active compounds read low 0.965 | locus YIL073C, strain SPO22, active compounds read low 1.04 | locus YIL125W, strain kgd1, active compounds read low 1.02 | locus YIR030C, strain dcg1, active compounds read low 0.99 | locus YJL092W, strain hpr5, active compounds read low 0.977 | locus YJL095W, strain BCK1 (second series), active compounds read low 0.983 | locus YJL095W, strain BCK1, active compounds read low 0.962 and 0.998 | locus YJL115W, strain asf1, active compounds read low 0.992 | locus YJL129C, strain trk1, active compounds read low 0.978 | locus YJL134W, strain LCB3, active compounds read low 1.01 | locus YJL154C, strain vps35, active compounds read low 0.983 | locus YJL164C, strain tpk1, active compounds read low 0.96 | locus YJL166W, strain qcr8, active compounds read low 0.95 | locus YJL168C, strain set2, active compounds read low 0.997 | locus YJL187C, strain SWE1 (second series), active compounds read low 0.98 | locus YJL187C, strain SWE1, active compounds read low 0.993 | locus YJR043C, strain POL32, active compounds read low 0.979 | locus YJR066W, strain TOR1, active compounds read low 0.972 | locus YJR075W, strain HOC1, active compounds read low 0.985 | locus YKL009W, strain mrt4, active compounds read low 1.04 | locus YKL068W, active compounds read low 1 | locus YKL085W, strain MDH1 (second series), active compounds read low 0.999 | locus YKL085W, strain MDH1, active compounds read low 0.999 | locus YKL160W, strain elf1, active compounds read low 0.959 | locus YKL190W, strain CNB1, active compounds read low 1 | locus YKR001C, strain vps1, active compounds read low 0.982 | locus YKR026C, strain gcn3, active compounds read low 0.979 | locus YKR091W, strain srl3, active compounds read low 0.983 | locus YLL001W, strain dnm1, active compounds read low 0.966 | locus YLL026W, active compounds read low 0.976 | locus YLL041C, strain sdh2, active compounds read low 0.98 | locus YLR027C, strain aat2, active compounds read low 0.979 | locus YLR039C, strain RIC1, active compounds read low 0.928 | locus YLR058C, strain SHM2, active compounds read low 0.99 | locus YLR102C, strain apc9, active compounds read low 1.03 | locus YLR113W, strain HOG1, active compounds read low 0.934 | locus YLR221C, strain rsa3, active compounds read low 0.949 | locus YLR258W, strain gsy2, active compounds read low 0.957 | locus YLR262C, strain YPT6 (second series), active compounds read low 0.907 | locus YLR262C, strain YPT6, active compounds read low 0.925 | locus YLR268W, strain sec22, active compounds read low 0.999 | locus YLR320W, strain mms22, active compounds read low 0.921 | locus YLR330W, strain CHS5, active compounds read low 0.996 | locus YLR342W, strain FKS1 (second series), active compounds read low 1.01 | locus YLR342W, strain FKS1, active compounds read low 0.968 | locus YLR357W, strain rsc2, active compounds read low 0.937 | locus YLR370C, strain arc18, active compounds read low 0.981 | locus YLR371W, strain rom2, active compounds read low 0.995 | locus YLR384C, strain iki3, active compounds read low 0.959 | locus YLR418C, strain cdc73, active compounds read low 0.889 | locus YML016C, strain PPZ1, active compounds read low 0.999 | locus YML032C, strain rad52, active compounds read low 1.01 | locus YML120C, strain ndi1, active compounds read low 0.985 | locus YML124C, strain tub3, active compounds read low 0.998 | locus YMR078C, strain ctf18, active compounds read low 1.01 | locus YMR125W, strain sto1, active compounds read low 0.974 | locus YMR129W, active compounds read low 0.985 | locus YMR205C, strain PFK2, active compounds read low 0.948 | locus YMR223W, strain ubp8, active compounds read low 0.959 | locus YMR231W, strain pep5, active compounds read low 0.965 | locus YMR263W, strain SAP30, active compounds read low 0.988 | locus YMR307W, strain GAS1, active compounds read low 1.16 | locus YNL067W, strain RPL9B, active compounds read low 0.973 | locus YNL071W, strain lat1, active compounds read low 0.952 | locus YNL153C, strain GIM3, active compounds read low 0.989 | locus YNL183C, strain NPR1, active compounds read low 0.935 | locus YNL209W, strain ssb2, active compounds read low 0.984 | locus YNL233W, strain BNI4, active compounds read low 0.948 | locus YNL248C, strain rpa49, active compounds read low 0.961 | locus YNL250W, strain rad50, active compounds read low 0.998 | locus YNL271C, strain bni1, active compounds read low 1.02 | locus YNL298W, strain CLA4, active compounds read low 0.989 | locus YNL307C, strain MCK1, active compounds read low 0.977 | locus YNL322C, strain KRE1 (second series), active compounds read low 0.964 | locus YNR049C, strain mso1, active compounds read low 0.978 | locus YNR052C, strain pop2, active compounds read low 0.981 | locus YOL006C, strain TOP1, active compounds read low 0.883 | locus YOL012C, strain htz1 0.967 | locus YOL147C, strain pex11, active compounds read low 1 | locus YOR001W, strain rrp6, active compounds read low 0.96 | locus YOR061W, strain CKA2, active compounds read low 1.01 | locus YOR069W, strain VPS5, active compounds read low 1 | locus YOR070C, strain gyp1, active compounds read low 0.959 | locus YOR080W, strain dia2, active compounds read low 1.01 | locus YOR083W, strain WHI5, active compounds read low 0.958 | locus YOR106W, strain vam3, active compounds read low 0.988 | locus YOR136W, strain idh2, active compounds read low 1.01 | locus YOR144C, strain elg1, active compounds read low 1.01 | locus YOR184W, strain ser1, active compounds read low 0.904 | locus YOR231W, strain MKK1, active compounds read low 1 | locus YOR265W, strain rbl2, active compounds read low 0.968 | locus YOR270C, strain vph1, active compounds read low 0.919 | locus YOR290C, strain snf2, active compounds read low 0.944 | locus YOR316C, strain cot1, active compounds read low 1.02 | locus YPL051W, strain arl3, active compounds read low 0.98 | locus YPL055C, strain LGE1, active compounds read low 0.947 | locus YPL078C, strain atp4, active compounds read low 0.963 | locus YPL106C, strain sse1, active compounds read low 0.91 | locus YPL240C, strain hsp82, active compounds read low 0.976 | locus YPL241C, strain CIN2, active compounds read low 0.998 | locus YPL256C, strain CLN2, active compounds read low 1.04 | locus YPR119W, strain clb2, active compounds read low 1.01 | locus YPR141C, strain kar3, active compounds read low 1.01 | locus YPR163C, strain tif3, active compounds read low 0.994 | locus YPR167C, strain met16, active compounds read low 1.02 | strain wtn01, active compounds read low 1.01
